# From PubChem
# VP16 counter – VP16 counterscreen qHTS for inhibitors of ROR gamma transcriptional activity; Drosophila S2 Gal4-VP16 UAS-luciferase, luminescence, 20 h; Potency, µM (top dose mostly 53.6 µM), for inactives: top-dose activity, negative = inhibition, actives largely listed as inhibitors; 310,000 compounds, 3.5% hits;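 also: Gal4-VP16 expression switched on by copper sulfate through the metallothionein promoter; % is scaled to controls: 0 for no effect and ±100 for the full control effect; nearly all actives have a fitted effect of over 50% in size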
# PINK1 modulator – A Quantitative High throughput Screen to Identify Chemical Modulators of PINK1 Expression; PINK1 immunofluorescence, high-content cytometry, 24 h; Potency, µM (highest dose often 76.6 µM), without a hit: at the top dose activation (PINK1 increase), actives largely listed as activators; 410,000 compounds, 0.2% hits; AID 624263, 2012; active = well fitted activation curve with a large enough effect; inconclusive = small, poorly fitted or top-dose-only effect; cell line not stated here; also: % of control where 0% means no effect; nearly all actives have a fitted effect of over 65% in size
#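 Fluorescence from anti-PINK1 antibody, together with nuclear and cell stains, was scanned on a laser-scanning cytometer. Before staining, stable-line cells were incubated 24 hours with compounds at 5 concentrations; primary antibody 12 h at 10 degrees C.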
# Epigenetic derep – Quantitative High-Throughput Screen for Regulators of Epigenetic Control | Potency, µM (highest dose often 53.9 µM), for the others: at the top dose GFP activation, actives largely listed as activators | AID 1865, 2009 | 280,000 compounds, 0.2% hits | murine LDR cells, GFP reporter derepression, 30 h; also: % of control where 0% means no effect; nearly all actives have a fitted effect of over 60% in size
#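 Derepression of a silenced CMV-GFP reporter in murine LDR cells is scored by enumerating GFP-positive cells with a laser-scanning microplate cytometer after 30 hours of treatment at 37 C.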
# Sfp PPTase inh – qHTS Assay for Inhibitors of Bacillus subtilis Sfp phosphopantetheinyl transferase (PPTase); 4'-phosphopantetheinyl transferase ffp (Bacillus subtilis), Q9F4F7; Biochemical Sfp PPTase activity, qHTS; Potency, µM, without a hit: largest response in the series, negative = inhibition, usual class: inhibitors; AID 1490, 2009; 310,000 compounds, 3.5% hits;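 also: the enzyme is Sfp with the accession as filed and its product quenches rhodamine fluorescence; 0% = enzyme reaction without inhibitor and -100% = no enzyme wells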
#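 Step 1, compound plus 15 nM Sfp-PPTase, 15 min, room temperature. Step 2, add rhodamine-CoA (5 uM) and BHQ-2-YbbR (12.5 uM). Step 3, read 525/598 nm fluorescence at 0 and 30 min.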
# RORgamma inh – qHTS for inhibitors of ROR gamma transcriptional activity. 310,000 compounds, 5.4% hits. Drosophila S2 Gal4-RORgamma UAS-luciferase reporter, 20 h. Nuclear receptor ROR-gamma (Mus musculus), P51450. Potency, µM (doses to about 53.6 µM), inactives show at the top dose activity change, negative = inhibition, usual class: inhibitors; also: % is scaled to controls: 0 for no effect and ±100 for the full control effect; nearly all actives have a fitted effect of over 60% in size
# Target sequence (P51450 whole entry, looked up, the tested form may be a part): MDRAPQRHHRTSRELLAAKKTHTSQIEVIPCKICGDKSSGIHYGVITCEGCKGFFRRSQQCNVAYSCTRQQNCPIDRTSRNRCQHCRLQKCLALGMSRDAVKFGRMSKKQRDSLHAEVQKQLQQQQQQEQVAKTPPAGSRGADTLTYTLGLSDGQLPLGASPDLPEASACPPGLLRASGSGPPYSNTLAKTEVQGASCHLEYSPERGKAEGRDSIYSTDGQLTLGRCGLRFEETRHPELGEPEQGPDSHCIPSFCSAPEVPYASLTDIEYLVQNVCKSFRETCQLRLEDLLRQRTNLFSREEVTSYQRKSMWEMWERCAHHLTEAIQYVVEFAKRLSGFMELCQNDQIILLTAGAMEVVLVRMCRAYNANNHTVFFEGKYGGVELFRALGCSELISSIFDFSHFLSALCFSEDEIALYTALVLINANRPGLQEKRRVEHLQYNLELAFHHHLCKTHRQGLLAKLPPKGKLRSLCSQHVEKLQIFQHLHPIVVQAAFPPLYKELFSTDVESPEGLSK
#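 Compounds are pin-transferred onto Drosophila Schneider cells expressing a copper-inducible Gal4–ROR gamma transactivation domain fusion. After 1 hr, copper sulfate is added to 700 uM final; luciferase is read 20 hr later.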
# ClpP mod – qHTS Assay for Activators of ClpP. ATP-dependent Clp protease proteolytic subunit (Bacillus subtilis (strain 168)), P80244. purified B. subtilis ClpP, FRET peptide cleavage, 20 min. Potency, µM (titrated, usually from 57.5 µM), without a hit: top-dose activity change, negative = active. 340,000 compounds, 1.9% hits; active = well fitted falling curve with a large enough effect; inconclusive = small, poorly fitted or top-dose-only effect; inactive = no such curve, though single readings can be large or run the other way; also: the source files actives as falling curves though it sought activators and does not explain the sign; nearly all actives have a fitted effect of over 65% in size
# Target sequence (P80244 whole entry, looked up): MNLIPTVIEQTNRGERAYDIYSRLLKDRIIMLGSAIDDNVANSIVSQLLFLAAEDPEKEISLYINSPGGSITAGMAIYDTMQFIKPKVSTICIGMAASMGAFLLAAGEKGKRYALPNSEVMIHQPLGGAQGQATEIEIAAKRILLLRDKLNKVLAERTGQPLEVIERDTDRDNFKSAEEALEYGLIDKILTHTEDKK
#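 Purified B. subtilis ClpP, 10 microg/mL final in Tris/HCl pH8 with KCl, BSA, glycerol and Tween-20, cleaved an Abz/nitrotyrosine-quenched decapeptide. Fluorescence (ex 320, em 430) was read at 0 and 20 min at room temperature. Delta was normalized to 5.8 microM ADEP and DMSO/no-enzyme controls.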
# The depositor's hits bear a star; ? = inconclusive; / = not tested or not shown; [ ] = another dose, or the depositor's remark. Compounds with a hit are over-represented: about 8.1% of the library has one in this group of screens. Unless noted, calls follow the shape of the dose curve; as a rule, active = well fitted curve in the direction sought with a large enough effect; inconclusive = small, poorly fitted or top-dose-only effect, or another doubt; inactive = no such curve, though single readings can be large; an effect the other way counts as inactive or inconclusive. Potency is read from the fitted curve at half-maximal effect.
SMILES,VP16 counter,PINK1 modulator,Epigenetic derep,Sfp PPTase inh,RORgamma inh,ClpP mod
CCOc1ccc(-n2c(-c3ccccc3)c[n+]3c2CCC3)cc1,8.9µM*,-1%,2%,21%,?,-1%
Cc1ccc(/C=C2/NC(=O)N(c3ccccc3)C2=O)o1,?,0%,17%,25µM*,-44%,0%
COc1cccc(/C=N/NC(=O)C[n+]2ccccc2)c1O,7%,-1%,1%,37%,-33%,-3%
O=C(OCC(=O)N1N=C(c2ccc(Cl)cc2)CC1c1ccco1)c1ccco1 (stereo not drawn),7%,0%,0%,-1%,-25%,/
COc1cccc(/C=N/NC(=S)NC2CC3CC2C2C=CCC32)c1O (stereo not drawn),?,4%,1%,22%,8.9µM*,/
O=C(C1=C[C@H](c2ccc3c(c2)OCO3)C[C@H](OCc2ccc(CO)cc2)O1)N1CCCCCCC1,-29%,-1%,-9%,-25%,14µM*,-5%
CC1=NN(C(=O)Cc2ccc([N+](=O)[O-])cc2)C(O)(C(F)(F)C(F)(F)F)C1 (stereo not drawn),5µM*,3%,1%,14%,3.5µM*,2%
Cc1ccc(-n2nc(CO)c(C(=O)NCC(c3ccccc3)c3ccccc3)n2)cc1,/,0%,5%,/,/,-11%
CN(C)S(=O)(=O)c1ccc(NC(=S)NC(=O)c2cccs2)cc1,-82%,0%,6%,32µM*,8.9µM*,/
S=c1[nH]nc(Cc2noc3ccccc23)n1-c1ccccc1,-6%,0%,0%,7%,10µM*,-3%
CCOC(=O)c1ccc(NC(=S)NCCc2ccccc2F)cc1,?,?,-1%,21%,3.5µM*,/
CCC1CN(C(=O)Nc2ccc(Br)cc2F)c2ccccc2S1 (stereo not drawn),/,1%,0%,/,/,0%
COc1cccc(/C=N/NC(=O)C(=O)Nc2ccccc2OC(F)(F)C(F)F)c1O,1.4µM*,2%,-2%,9%,1µM*,-11%
c1cncc(-c2cc(-n3ccnc3)ncn2)c1,2%,-1%,/,79µM*,15%,/
Cc1nn(C)cc1C1Nc2ccccc2C(=O)N1O (stereo not drawn),2%,3%,-2%,-13%,?,-6%
Cc1c(C(=O)N2CCC(Cc3ccccc3)CC2)sc2ncnc(NCc3ccccn3)c12,/,0%,/,/,/,/
O=C(NC(=S)NC1CCCCC1)c1ccccc1,7.1µM*,9%,/,5%,5µM*,1%
Cc1ccc(-n2ncc(C(=O)NCCCN3CCCCC3)c2C2CCN(C(=O)OC(C)(C)C)CC2)c(C)c1,/,4%,0%,/,/,1%
Fc1ccc(CSc2ccc(-c3ccc4c(c3)OCO4)nn2)cc1,-18%,?,4%,3%,-39%,0%
O=C(c1cccs1)N1CCN(c2nc3ccccc3s2)CC1,19%,1%,/,-8%,?,-4%
Cc1nn(-c2ccccc2)c(C)c1/C=N/NC(=O)c1cccs1,?,4%,0%,5%,?,25µM*
O=C(NC1CC1)c1ccc(-c2nc3ccccc3s2)s1,?,16%,-1%,10%,7.9µM*,?
Cc1cccc(NC(=O)CN2CCSc3ccccc32)c1,12%,5%,13%,1%,18%,1%
O=C(c1ccco1)N1N=C(c2ccncc2)CC1(O)C(F)(F)F (stereo not drawn),2%,3%,8%,-10%,10%,/
C/C=C/c1ccc(OCCCNC(C)CC)c(OC)c1 (stereo not drawn),1%,-2%,-3%,56µM*,7%,-1%
SMILES,VP16 counter,PINK1 modulator,Epigenetic derep,Sfp PPTase inh,RORgamma inh,ClpP mod
CCCCNC(=S)NNC(=O)c1nn(C)c(C)c1Cl,-9%,-2%,1%,21%,?,1%
NC(=O)c1cccnc1Oc1ccc(Cl)cc1,8%,0%,0%,-27%,1%,/
CCC(CC)c1nnc(NC(=O)CCS(=O)(=O)Cc2ccccc2)s1,-16%,5%,/,63µM*,10%,-3%
COc1ccc2nc(C)cc(SCC(=O)N/N=C/c3ccc(O)cc3O)c2c1,?,0%,?,19%,18µM*,-1%
COc1cc(NC(=O)C2CC(c3ccccc3Cl)=NO2)cc(OC)c1OC (stereo not drawn),16µM*,4%,/,7%,?,3%
Cc1ccc(/C=C2\SC(=S)N(CCCC(=O)Nc3ccccn3)C2=O)cc1,1.6µM*,12%,0%,15%,0.45µM*,1%
Cc1ccc(NC(=O)Cn2c(=O)n(Cc3ccccc3)c(=O)c3sc4ccccc4c32)cc1,/,-1%,8%,/,/,-18%
CCC1(CC)C(=O)C(C)(C)C(=O)OC1c1cccs1 (stereo not drawn),0%,4%,-1%,?,-15%,28µM*
COc1cc2c(cc1OC)-c1n[nH]c(=S)n1C(C)(C)C2,?,1%,-3%,-11%,7.9µM*,/
COc1cc(/C=N/Nc2nc(Nc3ccccc3)nc(N3CCCCC3)n2)ccc1OCC(=O)O,-14%,1%,0%,-29%,-9%,/
COC(=O)c1c(NC(=O)COC(=O)[C@@H](NS(=O)(=O)c2ccc(C)cc2)C(C)C)sc2c1CCC2,-21%,0%,7%,-10%,4%,28µM*
Cc1cccc(/N=C/c2c(O)c3ccccc3oc2=O)n1,-6%,-1%,0%,-2%,-9%,-21%
Cc1ccccc1CN1C(=O)c2ccccc2S1(=O)=O,5%,0%,/,24%,-1%,/
CCc1ccc(-n2nc(C)c3c(C)cc(=O)n(CC(=O)Nc4cc(C)ccc4C)c32)cc1,/,-1%,0%,/,/,-8%
Cc1cccc(-c2nc3c4ccccc4n(Cc4cccc(Cl)c4)c(=O)n3n2)c1,/,0%,6%,/,/,-9%
CCS(=O)(=O)c1ncc(Cl)c(C(=O)Nc2ccc(S(=O)(=O)N3CCC(C)CC3)cc2)n1,4.5µM*,-2%,/,-19%,3.2µM*,/
COc1cccc(NC(=O)Cn2c(=O)n(-c3ccc(Cl)cc3)c(=O)c3oc4ccccc4c32)c1,/,4%,?,/,/,?
Cc1ccc(Sc2c(O)c3ccccc3n(C)c2=O)cc1,-2%,-1%,0%,2%,-4%,-9%
CNc1ccccc1C(C)(C)c1cc(C)[nH]n1,3%,0%,0%,21%,-17%,0%
